According to the supplement of paper PMC4466140:

Legend:
Experiment in all cases: SPOT peptide array binding signal intensity (averaged, normalized) (arbitrary units (background-subtracted, floor 0; scale differs between SH3 domains)); higher = stronger binding of the SH3 domain to the peptide
AgAbp1 = molecular target: AgAbp1
Method in brief: (§1)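 Binding signal is given in arbitrary units that differ between domains and is the normalized, background-subtracted spot intensity averaged across replicates. Each GST-SH3 fusion from one of four yeast species was made in E. coli BL21(DE3), purified on glutathione Sepharose and incubated at 10 μg/ml overnight at 4°C on cellulose-bound synthetic 15-mer peptides in which cysteines were replaced by serines. Detection used anti-GST antibody, an HRP anti-mouse secondary and luminol, followed by imaging and Genespotter quantification.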

AgBbc1 = molecular target: AgBbc1
Method in brief: as §1

AgBem1-D1 = molecular target: AgBem1-D1
Method in brief: as §1

AgBzz1-D1 = molecular target: AgBzz1-D1
Method in brief: as §1

AgBzz1-D2 = molecular target: AgBzz1-D2
Method in brief: as §1

AgCyk3 = molecular target: AgCyk3
Method in brief: as §1

AgFus1 = molecular target: AgFus1
Method in brief: as §1

AgHof1 = molecular target: AgHof1
Method in brief: as §1

AgHse1 = molecular target: AgHse1
Method in brief: as §1

AgLsb1 = molecular target: AgLsb1
Method in brief: as §1

AgLsb4 = molecular target: AgLsb4
Method in brief: as §1

AgMyo5 = molecular target: AgMyo5
Method in brief: as §1

AgNbp2 = molecular target: AgNbp2
Method in brief: as §1

AgRvs167 = molecular target: AgRvs167
Method in brief: as §1

AgSho1 = molecular target: AgSho1
Method in brief: as §1

AgSla1-D1-D2 = molecular target: AgSla1-D1-D2
Method in brief: as §1

AgSla1-D3 = molecular target: AgSla1-D3
Method in brief: as §1

CaAbp1-D1 = molecular target: CaAbp1-D1
Method in brief: as §1

CaAbp1-D2 = molecular target: CaAbp1-D2
Method in brief: as §1

CaBbc1 = molecular target: CaBbc1
Method in brief: as §1

CaBem1-D1 = molecular target: CaBem1-D1
Method in brief: as §1

CaBzz1-D1 = molecular target: CaBzz1-D1
Method in brief: as §1

CaBzz1-D2 = molecular target: CaBzz1-D2
Method in brief: as §1

CaCyk3 = molecular target: CaCyk3
Method in brief: as §1

CaFus1 = molecular target: CaFus1
Method in brief: as §1

CaHof1 = molecular target: CaHof1
Method in brief: as §1

CaHse1 = molecular target: CaHse1
Method in brief: as §1

CaLsb1 = molecular target: CaLsb1
Method in brief: as §1

CaLsb4 = molecular target: CaLsb4
Method in brief: as §1

CaMyo5 = molecular target: CaMyo5
Method in brief: as §1

CaNbp2 = molecular target: CaNbp2
Method in brief: as §1

CaRvs167 = molecular target: CaRvs167
Method in brief: as §1

CaRvs167-3 = molecular target: CaRvs167-3
Method in brief: as §1

CaSho1 = molecular target: CaSho1
Method in brief: as §1

CaSla1-D1-D2 = molecular target: CaSla1-D1-D2
Method in brief: as §1

CaSla1-D3 = molecular target: CaSla1-D3
Method in brief: as §1

ScAbp1 = molecular target: ScAbp1
Method in brief: as §1

ScBbc1 = molecular target: ScBbc1
Method in brief: as §1

ScBem1-D1 = molecular target: ScBem1-D1
Method in brief: as §1

ScBzz1-D1 = molecular target: ScBzz1-D1
Method in brief: as §1

ScBzz1-D2 = molecular target: ScBzz1-D2
Method in brief: as §1

ScCyk3 = molecular target: ScCyk3
Method in brief: as §1

ScFus1 = molecular target: ScFus1
Method in brief: as §1

ScHof1 = molecular target: ScHof1
Method in brief: as §1

ScHse1 = molecular target: ScHse1
Method in brief: as §1

ScLsb1 = molecular target: ScLsb1
Method in brief: as §1

ScLsb2 = molecular target: ScLsb2
Method in brief: as §1

ScLsb3 = molecular target: ScLsb3
Method in brief: as §1

ScLsb4 = molecular target: ScLsb4
Method in brief: as §1

ScMyo3 = molecular target: ScMyo3
Method in brief: as §1

ScMyo5 = molecular target: ScMyo5
Method in brief: as §1

ScNbp2 = molecular target: ScNbp2
Method in brief: as §1

ScPex13 = molecular target: ScPex13
Method in brief: as §1

ScRvs167 = molecular target: ScRvs167
Method in brief: as §1

ScSho1 = molecular target: ScSho1
Method in brief: as §1

ScSla1-D1-D2 = molecular target: ScSla1-D1-D2
Method in brief: as §1

ScSla1-D3 = molecular target: ScSla1-D3
Method in brief: as §1

SpAbp1-D1 = molecular target: SpAbp1-D1
Method in brief: as §1

SpBbc1 = molecular target: SpBbc1
Method in brief: as §1

SpBzz1-D1 = molecular target: SpBzz1-D1
Method in brief: as §1

SpBzz1-D2 = molecular target: SpBzz1-D2
Method in brief: as §1

SpCyk3 = molecular target: SpCyk3
Method in brief: as §1

SpHof1 = molecular target: SpHof1
Method in brief: as §1

SpHof1-2 = molecular target: SpHof1-2
Method in brief: as §1

SpHof1-3 = molecular target: SpHof1-3
Method in brief: as §1

SpHse1 = molecular target: SpHse1
Method in brief: as §1

SpLsb1 = molecular target: SpLsb1
Method in brief: as §1

SpLsb4 = molecular target: SpLsb4
Method in brief: as §1

SpMyo1 = molecular target: SpMyo1
Method in brief: as §1

SpNbp2 = molecular target: SpNbp2
Method in brief: as §1

SpPex13 = molecular target: SpPex13
Method in brief: as §1

SpRvs167 = molecular target: SpRvs167
Method in brief: as §1

SpSla1-D1-D2 = molecular target: SpSla1-D1-D2
Method in brief: as §1

SpSla1-D3 = molecular target: SpSla1-D3
Method in brief: as §1

NPLPKEPRLPKRKVA
SPOT peptide array binding signal intensity (AgAbp1): 16
SPOT peptide array binding signal intensity (AgBbc1): 254
SPOT peptide array binding signal intensity (AgBem1-D1): 66.5
SPOT peptide array binding signal intensity (AgBzz1-D1): 48
SPOT peptide array binding signal intensity (AgBzz1-D2): 78.5
SPOT peptide array binding signal intensity (AgCyk3): 1
SPOT peptide array binding signal intensity (AgFus1): 20
SPOT peptide array binding signal intensity (AgHof1): 28
SPOT peptide array binding signal intensity (AgHse1): 134
SPOT peptide array binding signal intensity (AgLsb1): 3.25
SPOT peptide array binding signal intensity (AgLsb4): 2040
SPOT peptide array binding signal intensity (AgMyo5): ≤ 0
SPOT peptide array binding signal intensity (AgNbp2): 25
SPOT peptide array binding signal intensity (AgRvs167): 23
SPOT peptide array binding signal intensity (AgSho1): 37
SPOT peptide array binding signal intensity (AgSla1-D1-D2): 28
SPOT peptide array binding signal intensity (AgSla1-D3): 9
SPOT peptide array binding signal intensity (CaAbp1-D1): 655
SPOT peptide array binding signal intensity (CaAbp1-D2): 376
SPOT peptide array binding signal intensity (CaBbc1): 1010
SPOT peptide array binding signal intensity (CaBem1-D1): 30
SPOT peptide array binding signal intensity (CaBzz1-D1): 122
SPOT peptide array binding signal intensity (CaBzz1-D2): 95.5
SPOT peptide array binding signal intensity (CaCyk3): 6.5
SPOT peptide array binding signal intensity (CaFus1): 190
SPOT peptide array binding signal intensity (CaHof1): 2
SPOT peptide array binding signal intensity (CaHse1): 10.8
SPOT peptide array binding signal intensity (CaLsb1): 4
SPOT peptide array binding signal intensity (CaLsb4): 3890
SPOT peptide array binding signal intensity (CaMyo5): 4
SPOT peptide array binding signal intensity (CaNbp2): 112
SPOT peptide array binding signal intensity (CaRvs167): 303
SPOT peptide array binding signal intensity (CaRvs167-3): 4.5
SPOT peptide array binding signal intensity (CaSho1): 60
SPOT peptide array binding signal intensity (CaSla1-D1-D2): 1220
SPOT peptide array binding signal intensity (CaSla1-D3): 6
SPOT peptide array binding signal intensity (ScAbp1): 147
SPOT peptide array binding signal intensity (ScBbc1): 168
SPOT peptide array binding signal intensity (ScBem1-D1): 12.5
SPOT peptide array binding signal intensity (ScBzz1-D1): 81
SPOT peptide array binding signal intensity (ScBzz1-D2): 56.5
SPOT peptide array binding signal intensity (ScCyk3): 3
SPOT peptide array binding signal intensity (ScFus1): 42
SPOT peptide array binding signal intensity (ScHof1): 1.25
SPOT peptide array binding signal intensity (ScHse1): 337
SPOT peptide array binding signal intensity (ScLsb1): 29.5
SPOT peptide array binding signal intensity (ScLsb2): ≤ 0
SPOT peptide array binding signal intensity (ScLsb3): 3820
SPOT peptide array binding signal intensity (ScLsb4): 1350
SPOT peptide array binding signal intensity (ScMyo3): ≤ 0
SPOT peptide array binding signal intensity (ScMyo5): ≤ 0
SPOT peptide array binding signal intensity (ScNbp2): 41
SPOT peptide array binding signal intensity (ScPex13): 58.2
SPOT peptide array binding signal intensity (ScRvs167): 1460
SPOT peptide array binding signal intensity (ScSho1): 286
SPOT peptide array binding signal intensity (ScSla1-D1-D2): 546
SPOT peptide array binding signal intensity (ScSla1-D3): 4.5
SPOT peptide array binding signal intensity (SpAbp1-D1): 86
SPOT peptide array binding signal intensity (SpBbc1): 4.25
SPOT peptide array binding signal intensity (SpBzz1-D1): 356
SPOT peptide array binding signal intensity (SpBzz1-D2): 2.5
SPOT peptide array binding signal intensity (SpCyk3): ≤ 0
SPOT peptide array binding signal intensity (SpHof1): 120
SPOT peptide array binding signal intensity (SpHof1-2): 262
SPOT peptide array binding signal intensity (SpHof1-3): 464
SPOT peptide array binding signal intensity (SpHse1): 198
SPOT peptide array binding signal intensity (SpLsb1): 16
SPOT peptide array binding signal intensity (SpLsb4): 7280
SPOT peptide array binding signal intensity (SpMyo1): ≤ 0
SPOT peptide array binding signal intensity (SpNbp2): 27
SPOT peptide array binding signal intensity (SpPex13): 15
SPOT peptide array binding signal intensity (SpRvs167): 1700
SPOT peptide array binding signal intensity (SpSla1-D1-D2): ≤ 0
SPOT peptide array binding signal intensity (SpSla1-D3): 15
